Results from PubChem BioAssay (EPA / NIEHS).
Where “and” joins values, the source holds several entries; their conditions need not be identical. Identical values can stand only once. Some compounds were tested as several samples or in several runs, with calls that do not always agree. Calls of active or inactive are those of the source. The calls were made as follows: active = hit-call score of the fitted dose curve at least 0.9, where 1 is the maximum; inactive = score below 0.9.

What follows are compounds tested on Vascular cell adhesion molecule 1 (VCAM1), VCAM1 (gene 7412) (assay: BSK_LPS_VCAM1: BioMAP Diversity Plus: LPS Assay for Vascular cell adhesion molecule 1 (VCAM1) Biomarker Activity (AID 2283086)). Conditions: primary human HUVEC with PBMC; actives raise or lower the signal.
In short: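 Measured by ELISA: VCAM-1 in LPS-activated HUVEC/PBMC co-cultures 24 h after treatment. Values reflect bidirectional fitting with DMSO as baseline.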

Row | Structure (SMILES) | outcome | AC50
1 | O=C(c1ccccc1)C1CCCCC1 | inactive | 
2 | S=C(S)NCCNC(=S)S.[Mn+2].[S-]C([S-])=NCCN=C([S-])[S-].[Zn+2] | inactive | 8.85 µM (active)
3 | OB(O)O | inactive | 
4 | CCN(Cc1c(F)cccc1Cl)c1c([N+](=O)[O-])cc(C(F)(F)F)cc1[N+](=O)[O-] | inactive | 
5 | CCCCC(CC)COC(=O)c1ccccc1C(=O)O (configuration not stated) |  | 22.9 µM (active)
6 | c1ccc(Nc2ccccc2)cc1 | inactive | 
7 | CCOC(=O)C(C)Oc1ccc(Oc2cnc3cc(Cl)ccc3n2)cc1 (configuration not stated) | inactive | 
8 | CC(C)CCCCCCc1ccc(O)cc1 |  | 10 µM (active)
9 | N#CSCSc1nc2ccccc2s1 |  | 4.53 µM (active) and 9.69 µM (active)
10 | CCCN(CCC)c1c([N+](=O)[O-])cc(C(F)(F)F)c(N)c1[N+](=O)[O-] |  | 30.7 µM (active)
11 | O=C(O)c1ccccc1 | inactive | 
12 | O=C(O)C1(C(=O)Nc2ccc(Cl)cc2Cl)CC1 | inactive | 
13 | CC(=O)S[C@@H]1CC2=CC(=O)CC[C@]2(C)[C@H]2CC[C@@]3(C)[C@@H](CC[C@@]34CCC(=O)O4)[C@H]12 |  | 29.7 µM (active)
14 | CCCN(CCC)C(=O)SCC | inactive | 
15 | Cc1nn(C)c(Oc2ccccc2)c1C=NOCc1ccc(C(=O)OC(C)(C)C)cc1 |  | 9.84 µM (active)
16 | CCCCOCCOCCOCc1cc2c(cc1CCC)OCO2 | inactive | 
17 | CC1(C)C(C=C(Cl)Cl)C1C(=O)OCc1cccc(Oc2ccccc2)c1 (configuration not stated) | inactive | 
18 | CCOC(=O)C(C)Oc1ccc(Oc2nc3ccc(Cl)cc3o2)cc1 (configuration not stated) | inactive | 
19 | CCC(O)=C1C(=O)CC(C(=O)O)CC1=O (configuration not stated) | inactive | 
20 | CCSC(=O)N(CC(C)C)CC(C)C | inactive | 
21 | C[C@]12CC[C@@H]3c4ccc(O)cc4C[C@@H](CCCCCCCCCS(=O)CCCC(F)(F)C(F)(F)F)[C@H]3[C@@H]1CC[C@@H]2O (some centres not stated) | inactive | 
22 | COC(=O)c1ccc(I)cc1S(=O)(=O)NC(=O)Nc1nc(C)nc(OC)n1 | inactive | 
23 | C#C[C@]1(O)CC[C@H]2[C@@H]3CCC4=CC(=O)CC[C@@H]4[C@H]3CC[C@@]21CC | inactive | 
24 | CCOC(=O)c1ccc(O)cc1 | inactive | 
25 | c1ccc2[nH]c(-c3cscn3)nc2c1 | inactive | 
26 | CCNc1nc(N)nc(Cl)n1 | inactive | 
27 | CCCCOC(=O)C(C)Oc1ccc(Oc2ccc(C(F)(F)F)cn2)cc1 (configuration not stated) | inactive | 
28 | CCOC(=O)NCCOc1ccc(Oc2ccccc2)cc1 | inactive | 
29 | CSC(=O)c1cccc2nnsc12 | inactive | 
30 | CC(C)(c1ccc(O)cc1)c1ccc(O)cc1 | inactive | 25.5 µM (active) and 27 µM (active) and 20 µM (active)
